{"source": "PubChem BioAssay (NCATS)", "note": "Records with an inconclusive call do not appear. Where a call stands in place of a potency, no number is given. Calls of active or inactive are those of the source. Calls follow the shape of the dose curve; as a rule, active = well fitted cell-killing curve with a large enough effect; inconclusive = small, poorly fitted or top-dose-only effect, or effect the other way; inactive = flat fitted curve, though single readings scatter. Potency is read from the fitted curve at half-maximal effect."}
{"system": "CASKI", "assay": "Primary qHTS to identify gynecologic anti-cancer compounds using libraries of approved drugs and bioactive compounds (AID 1345084); also: nearly all actives have a fitted effect of over 55% in size", "conditions": "Gynecologic cancer cell panel viability, ATPlite luminescence, 48 h; series mostly up to 57.5 µM", "outline": "(§1)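 Cells, 1,000 per well, plated 16 h, then exposed 48 h at 37 C to compounds. Viability by ATPlite luminescence after 15 min at room temperature.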"}
{"smiles": "CC1CC(=O)C2=C(C1)C1OC1C1(O)C2C(=O)c2cccc(O)c2C1O", "note": "(centres undefined)", "Potency": "inactive"}
{"smiles": "Cc1cc(C)c2c(c1)C(N(Cc1cc(C(F)(F)F)cc(C(F)(F)F)c1)c1nnn(C)n1)CCCN2CC1CCC(C(=O)O)CC1", "note": "(centres undefined)", "Potency": "inactive"}
{"smiles": "Cc1nc2ccc(CN(C)c3ccc(C(=O)NC(CCC(=O)O)C(=O)O)s3)cc2c(=O)[nH]1", "note": "(centres undefined)", "Potency": "inactive"}
{"smiles": "COc1ccccc1S(=O)(=O)Nc1ccc2c(c1)CN(C)C(=O)N2", "Potency": "inactive"}
{"smiles": "CC#C[C@@H](CC(=O)O)c1ccc(OCc2cccc(-c3ccc(C(F)(F)F)cc3)c2)cc1", "Potency": "inactive"}
{"smiles": "C=C1C(=O)OC2CC(C)=C(C(C)CCCOC(C)=O)C(OC(=O)CC(C)CC)C12", "note": "(centres undefined)", "Potency": "inactive"}
{"smiles": "N#C/C(=C1\\Nc2ccccc2S1)c1ccnc(NCCc2cccnc2)n1", "Potency": "inactive"}
{"smiles": "C/C=C(\\C)C(=O)O[C@H]1C=CC(=O)O[C@H]1/C=C/[C@@H](O)[C@H](C)O", "Potency": "inactive"}
{"smiles": "O=C(Nc1ccc2[nH]nc(-c3ccncc3)c2c1)[C@@H]1CCN(CC(=O)N2CCN(c3ccc(-c4ncccn4)cc3)CC2)C1", "Potency": "inactive"}
{"smiles": "Cn1cc(-c2cnn3c(N)c(Br)c([C@@H]4CCCNC4)nc23)cn1", "Potency": "inactive"}
{"smiles": "Nc1nc(Cl)nc2c1ncn2C1OC(CO)C(O)C1F", "note": "(centres undefined)", "Potency": "3.98 µM (active)"}
{"smiles": "C/C(=C\\Cc1c(O)c(Cl)c(C)c(C=O)c1O)CC/C=C(\\C)[C@H]1CC(=O)C(C)(C)O1", "Potency": "inactive"}
{"smiles": "Cc1sc2c(c1C)C(c1ccc(Cl)cc1)=N[C@H](CC(=O)NCCCCNC(=O)COc1cccc3c1C(=O)N([C@H]1CCC(=O)NC1=O)C3=O)c1nnc(C)n1-2", "Potency": "inactive"}
{"smiles": "CCC(C)CC(=O)OC1C(=O)C(CO)=CC(O)C1C(C)C", "note": "(centres undefined)", "Potency": "28.2 µM (active)"}
{"smiles": "O=C(c1ccc(OC(F)F)c(C#Cc2ccccn2)c1)N1Cc2cccnc2C1", "Potency": "inactive"}
{"smiles": "CNc1nc(NCc2ccc(NS(C)(=O)=O)cc2Cl)cc(-c2ccccn2)n1", "Potency": "inactive"}
{"smiles": "C=C1C(=O)O[C@@H]2/C=C(\\C)CC/C=C(/C=O)[C@H](OC)[C@@H](OC(=O)C(C)C)[C@@H]12", "Potency": "inactive"}
{"smiles": "C=C[C@@]12COC(=O)C(=C)[C@@H]1[C@@H](O)[C@H](C(=C)C(=O)OC)[C@@H](O)C2", "Potency": "inactive"}
{"smiles": "CC[C@H](C(=O)Nc1ccccc1N1CCCC1)c1ccccc1", "Potency": "inactive"}
{"system": "Es-2", "assay": "Primary qHTS to identify gynecologic anti-cancer compounds using libraries of approved drugs and bioactive compounds (AID 1345084); also: nearly all actives have a fitted effect of over 55% in size", "conditions": "Gynecologic cancer cell panel viability, ATPlite luminescence, 48 h; series mostly up to 57.5 µM", "outline": "as §1"}
{"smiles": "C=CC(=O)N1CCCC(n2nc(-c3ccc(Oc4ccccc4)cc3)c3c(N)ncnc32)C1", "note": "(centres undefined)", "Potency": "inactive"}
{"smiles": "OC1CCC(Nc2nc(-c3ccccc3)nc3[nH]ccc23)CC1", "note": "(centres undefined)", "Potency": "inactive"}
{"smiles": "C=C[C@@]1(C)CCC2C(=CCC3[C@]2(C)CCC[C@@]3(C)C(=O)O)C1", "note": "(some centres undefined)", "Potency": "inactive"}
{"smiles": "Cn1c(=O)c(F)c(Nc2ccc(I)cc2F)c2c(=O)n(CC(O)CO)cnc21", "note": "(centres undefined)", "Potency": "3.16 µM (active)"}
{"smiles": "NCC1CCN(c2nccc(-c3ccc4ccccc4c3)n2)CC1", "Potency": "inactive"}
{"smiles": "Nc1ncnc2c1nc(Cl)n2C1OC2COP(=O)(O)OC2C1O", "note": "(centres undefined)", "Potency": "10 µM (active)"}
{"smiles": "C[C@H](Oc1cc(-n2cnc3ccc(CN4CCN(C)CC4)cc32)sc1C(N)=O)c1ccccc1C(F)(F)F", "Potency": "11.2 µM (active)"}
{"smiles": "FC(F)(F)c1ccccc1-c1cc(C(F)(F)F)c2nc(C3=NOC4(CCCCC4)C3)[nH]c2c1", "Potency": "inactive"}
{"smiles": "Nc1nc2c(ncn2C2OC3COP(=O)(O)OC3C2O)c(=O)[nH]1", "note": "(centres undefined)", "Potency": "inactive"}
{"smiles": "CC1(C)SCCN(S(=O)(=O)c2ccc(Oc3ccncc3)cc2)[C@H]1C(=O)NO", "Potency": "inactive"}
{"smiles": "CC(F)(F)CN1CCOc2c(nn(-c3ccccc3Cl)c2-c2ccc(Cl)cc2)C1=O", "Potency": "inactive"}
{"smiles": "COc1cc2ncnc(Nc3ccc(O)c(Br)c3)c2cc1OC", "Potency": "inactive"}
{"smiles": "CCCSc1nc(N[C@@H]2C[C@H]2c2ccc(F)c(F)c2)c2nnn([C@@H]3C[C@H](OCCO)[C@@H](O)[C@H]3O)c2n1", "Potency": "inactive"}
{"smiles": "Fc1ccc(CN2CCC(Nc3ccc(C(F)(F)F)nn3)CC2)cc1F", "Potency": "inactive"}
{"smiles": "CCCn1ncc(CN2CCCC(C(=O)c3cccc(OC(C)C)c3)C2)c1C", "note": "(centres undefined)", "Potency": "inactive"}
{"smiles": "CC(C)c1ccc(NC(=O)c2cccs2)c(-c2nc3ccccc3[nH]c2=O)c1", "Potency": "inactive"}
{"smiles": "Cc1nc(N2CCN(C(=O)c3ccco3)CC2)c2c3c(sc2n1)CCCC3", "Potency": "inactive"}
{"smiles": "CC(O)(C(=O)C1CC1(CO)COC1OC(CO)C(O)C(O)C1O)C1C(O)CC2C3CC=C4CC(O)CC(O)C4(C)C3C(O)CC21C", "note": "(centres undefined)", "Potency": "0.891 µM (active)"}
{"smiles": "COc1ccc(C[C@H]2COC(=O)[C@@H]2Cc2ccc(O[C@@H]3O[C@H](CO)[C@@H](O)[C@H](O)[C@H]3O)c(OC)c2)cc1OC", "Potency": "inactive"}
{"smiles": "O=C(C1CCCCC1)N(CCN1CCN(c2ccccc2O)CC1)c1ccccn1", "Potency": "inactive"}
{"system": "HeLa", "assay": "Primary qHTS to identify gynecologic anti-cancer compounds using libraries of approved drugs and bioactive compounds (AID 1345084); also: nearly all actives have a fitted effect of over 55% in size", "conditions": "Gynecologic cancer cell panel viability, ATPlite luminescence, 48 h; series mostly up to 57.5 µM", "outline": "as §1"}
{"smiles": "C=CC(=O)N1CCCC(n2nc(-c3ccc(Oc4ccccc4)cc3)c3c(N)ncnc32)C1", "note": "(centres undefined)", "Potency": "inactive"}
{"smiles": "OC1CCC(Nc2nc(-c3ccccc3)nc3[nH]ccc23)CC1", "note": "(centres undefined)", "Potency": "inactive"}
{"smiles": "C=C[C@@]1(C)CCC2C(=CCC3[C@]2(C)CCC[C@@]3(C)C(=O)O)C1", "note": "(some centres undefined)", "Potency": "inactive"}
{"smiles": "Cn1c(=O)c(F)c(Nc2ccc(I)cc2F)c2c(=O)n(CC(O)CO)cnc21", "note": "(centres undefined)", "Potency": "inactive"}
{"smiles": "NCC1CCN(c2nccc(-c3ccc4ccccc4c3)n2)CC1", "Potency": "14.1 µM (active)"}
{"smiles": "Nc1ncnc2c1nc(Cl)n2C1OC2COP(=O)(O)OC2C1O", "note": "(centres undefined)", "Potency": "11.2 µM (active)"}
{"smiles": "C[C@H](Oc1cc(-n2cnc3ccc(CN4CCN(C)CC4)cc32)sc1C(N)=O)c1ccccc1C(F)(F)F", "Potency": "5.01 µM (active)"}
{"smiles": "C=C1C(=O)OC2CC(C)=C(C(C)CCCOC(C)=O)C(OC(=O)CC(C)CC)C12", "note": "(centres undefined)", "Potency": "inactive"}
{"smiles": "C/C=C(\\C)C(=O)O[C@H]1C=CC(=O)O[C@H]1/C=C/[C@@H](O)[C@H](C)O", "Potency": "inactive"}
{"smiles": "FC(F)(F)c1ccccc1-c1cc(C(F)(F)F)c2nc(C3=NOC4(CCCCC4)C3)[nH]c2c1", "Potency": "inactive"}
{"smiles": "Nc1nc2c(ncn2C2OC3COP(=O)(O)OC3C2O)c(=O)[nH]1", "note": "(centres undefined)", "Potency": "inactive"}
{"smiles": "Nc1nc(Cl)nc2c1ncn2C1OC(CO)C(O)C1F", "note": "(centres undefined)", "Potency": "inactive"}
{"smiles": "CC1(C)SCCN(S(=O)(=O)c2ccc(Oc3ccncc3)cc2)[C@H]1C(=O)NO", "Potency": "inactive"}
{"smiles": "CC(F)(F)CN1CCOc2c(nn(-c3ccccc3Cl)c2-c2ccc(Cl)cc2)C1=O", "Potency": "inactive"}
{"smiles": "COc1cc2ncnc(Nc3ccc(O)c(Br)c3)c2cc1OC", "Potency": "inactive"}
{"smiles": "CCCSc1nc(N[C@@H]2C[C@H]2c2ccc(F)c(F)c2)c2nnn([C@@H]3C[C@H](OCCO)[C@@H](O)[C@H]3O)c2n1", "Potency": "inactive"}
{"smiles": "CNc1nc(NCc2ccc(NS(C)(=O)=O)cc2Cl)cc(-c2ccccn2)n1", "Potency": "inactive"}
{"smiles": "Fc1ccc(CN2CCC(Nc3ccc(C(F)(F)F)nn3)CC2)cc1F", "Potency": "inactive"}
{"smiles": "CCCn1ncc(CN2CCCC(C(=O)c3cccc(OC(C)C)c3)C2)c1C", "note": "(centres undefined)", "Potency": "inactive"}
{"smiles": "C=C1C(=O)O[C@@H]2/C=C(\\C)CC/C=C(/C=O)[C@H](OC)[C@@H](OC(=O)C(C)C)[C@@H]12", "Potency": "inactive"}
{"smiles": "CC(C)c1ccc(NC(=O)c2cccs2)c(-c2nc3ccccc3[nH]c2=O)c1", "Potency": "inactive"}
{"smiles": "Cc1nc(N2CCN(C(=O)c3ccco3)CC2)c2c3c(sc2n1)CCCC3", "Potency": "inactive"}
{"smiles": "CC(O)(C(=O)C1CC1(CO)COC1OC(CO)C(O)C(O)C1O)C1C(O)CC2C3CC=C4CC(O)CC(O)C4(C)C3C(O)CC21C", "note": "(centres undefined)", "Potency": "1.41 µM (active)"}
{"smiles": "COc1ccc(C[C@H]2COC(=O)[C@@H]2Cc2ccc(O[C@@H]3O[C@H](CO)[C@@H](O)[C@H](O)[C@H]3O)c(OC)c2)cc1OC", "Potency": "inactive"}
{"smiles": "O=C(C1CCCCC1)N(CCN1CCN(c2ccccc2O)CC1)c1ccccn1", "Potency": "inactive"}
